Out of some 5,500 compounds screened, about 2,000 (36%) were called active. About 18% were inconclusive and are not listed. Cut-off read from the data, not from the text of the source: active = normalized growth mostly below about 0.91 (no sharp cut-off); inconclusive = no clear call, values can overlap the other calls; inactive = mostly above about 0.92. The list shows a part of the results.
Test: chemical genetic growth profiling, strain panel (AID 1159580);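 note: tested at 20 µM; growth read once vehicle control cultures reached saturation at 30 °C; 1 = growth at the plate median or of vehicle wells; lower values mean less growth of the strain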
Conditions: growth OD
[1] = S. cerevisiae deletion strains, locus YAL013W, strain DEP1, stronger effect = lower value
[2] = S. cerevisiae deletion strains, locus YBR229C, strain ROT2, stronger effect = lower value
[3] = S. cerevisiae deletion strains, locus YDL101C, strain DUN1, stronger effect = lower value
[4] = S. cerevisiae deletion strains, locus YDR150W, strain NUM1, stronger effect = lower value
[5] = S. cerevisiae deletion strains, locus YEL061C, strain CIN8, stronger effect = lower value
[6] = S. cerevisiae deletion strains, locus YGR078C, strain PAC10, stronger effect = lower value
[7] = S. cerevisiae deletion strains, locus YGR229C, strain SMI1, stronger effect = lower value
[8] = S. cerevisiae deletion strains, locus YHR030C, strain SLT2, stronger effect = lower value
[9] = S. cerevisiae deletion strains, locus YHR087W, strain rtc3, stronger effect = lower value
[10] = S. cerevisiae deletion strains, locus YJR043C, strain POL32, stronger effect = lower value
[11] = S. cerevisiae deletion strains, locus YJR075W, strain HOC1, stronger effect = lower value
[12] = S. cerevisiae deletion strains, locus YKL190W, strain CNB1, stronger effect = lower value
[13] = S. cerevisiae deletion strains, locus YLR039C, strain RIC1, stronger effect = lower value
[14] = S. cerevisiae deletion strains, locus YLR058C, strain SHM2 (second series), stronger effect = lower value
[15] = S. cerevisiae deletion strains, locus YLR085C, strain ARP6, stronger effect = lower value
[16] = S. cerevisiae deletion strains, locus YLR262C, strain YPT6, stronger effect = lower value
[17] = S. cerevisiae deletion strains, locus YML094W, strain GIM5, stronger effect = lower value
[18] = S. cerevisiae deletion strains, locus YMR219W, strain ESC1, stronger effect = lower value
[19] = S. cerevisiae deletion strains, locus YMR263W, strain SAP30, stronger effect = lower value
[20] = S. cerevisiae deletion strains, locus YNL153C, strain GIM3, stronger effect = lower value
[21] = S. cerevisiae deletion strains, locus YNL298W, strain CLA4 (second series), stronger effect = lower value
[22] = S. cerevisiae deletion strains, locus YNL322C, strain KRE1, stronger effect = lower value
[23] = S. cerevisiae deletion strains, locus YNR030W, strain Alg12, stronger effect = lower value
[24] = S. cerevisiae deletion strains, locus YPL055C, strain LGE1, stronger effect = lower value
[25] = S. cerevisiae deletion strains, locus YPL241C, strain CIN2, stronger effect = lower value
[26] = S. cerevisiae deletion strains, locus YPR135W, strain CTF4, stronger effect = lower value
[27] = S. cerevisiae strains, strain wild type, stronger effect = lower value
[28] = S. cerevisiae deletion strains, locus YMR307W, strain GAS1, stronger effect = lower value

Measured: normalized growth

O=C(COC(=O)c1ccccc1C(=O)c1ccccc1)c1ccccc1
inactive: [1] 0.984 | [2] 0.988 | [3] 0.97 | [4] 0.969 | [5] 0.989 | [6] 0.98 | [7] 0.993 | [8] 0.861 | [9] 0.98 | [10] 0.979 | [11] 0.957 | [12] 0.998 | [13] 0.912 | [14] 0.984 | [15] 0.936 | [16] 0.933 | [17] 0.99 | [18] 0.978 | [19] 0.902 | [20] 0.99 | [21] 0.971 | [22] 0.989 | [23] 0.975 | [24] 0.979 | [25] 0.95 | [26] 0.868 | [27] 1

COc1cccc(C(=O)NCCN2CCN(c3ccc(Cl)cc3)CC2)c1
inactive: S. cerevisiae deletion strains, locus YAL040C, strain CLN3, stronger effect = lower value 0.992 | [4] 1.01 | S. cerevisiae deletion strains, locus YDR363W, strain ESC2, stronger effect = lower value 1.01 | S. cerevisiae deletion strains, locus YER002W, strain NOP16, stronger effect = lower value 1.02 | [6] 1.01 | [7] 1 | [28] 1.01 | [20] 1.01 | S. cerevisiae deletion strains, locus YNL175C, strain NOP13, stronger effect = lower value 1.03 | S. cerevisiae deletion strains, locus YNL197C, strain WHI3, stronger effect = lower value 1.01 | S. cerevisiae deletion strains, locus YNL224C, strain SQS1, stronger effect = lower value 1.03 | S. cerevisiae deletion strains, locus YOR083W, strain WHI5 (second series), stronger effect = lower value 1.03 | [25] 1.01

COc1cccc(C(=O)N/N=C(/C)c2ccccc2O)c1
inactive: [1] 0.975 | [2] 0.961 | S. cerevisiae deletion strains, locus YCL061C, strain MRC1, stronger effect = lower value 0.915 | [3] 0.93 | [4] 0.92 | [5] 0.982 | [6] 0.955 | [9] 0.981 | [10] 0.958 | [11] 0.969 | [14] 0.994 | [18] 0.987 | [19] 0.969 | [20] 0.973 | [22] 0.985 | [24] 0.991
active: [8] 0.466 | [12] 0.802 | [13] 0.618 | [15] 0.395 | [16] 0.625 | [17] 0.817 | [28] 0.537 | S. cerevisiae deletion strains, locus YNL128W, strain TEP1, stronger effect = lower value 0.871 | [21] 0.805 | [23] 0.759 | [25] 0.791 | [26] 0.592 | [27] 0.777

COc1cccc(NC(=O)NC2Cc3ccccc3C2)c1
inactive: [1] 0.975 | [2] 0.998 | [3] 0.991 | S. cerevisiae deletion strains, locus YDL134C, strain PPH21, stronger effect = lower value 0.989 | [4] 0.867 | [5] 1 | [6] 0.989 | [8] 0.929 | [9] 1 | S. cerevisiae deletion strains, locus YJL187C, strain SWE1, stronger effect = lower value 0.998 | [10] 0.982 | [11] 0.996 | [12] 0.996 | [13] 0.996 | [14] 0.992 | [15] 0.952 | [16] 0.96 | [17] 0.992 | [18] 0.99 | [19] 0.927 | [28] 0.999 | [20] 0.994 | [21] 0.973 | [22] 1.01 | [23] 0.978 | S. cerevisiae deletion strains, locus YOL006C, strain TOP1, stronger effect = lower value 0.937 | [24] 0.883 | [25] 0.986 | [26] 0.877

CC(=O)c1ccccc1C(=O)c1ccc(C(C)(C)C)cc1
active: S. cerevisiae deletion strains, locus YLR113W, strain HOG1, stronger effect = lower value 0.761 | S. cerevisiae deletion strains, locus YPL256C, strain CLN2, stronger effect = lower value 0.85
inactive: S. cerevisiae deletion strains, locus YAR019C, strain CDC15, stronger effect = lower value 0.961 | S. cerevisiae deletion strains, locus YBL105C, strain PKC1, stronger effect = lower value 0.961 | S. cerevisiae deletion strains, locus YBR135W, strain CKS1, stronger effect = lower value 0.957 | S. cerevisiae deletion strains, locus YBR136W, strain MEC1, stronger effect = lower value 0.96 | S. cerevisiae deletion strains, locus YBR160W, strain CDC28, stronger effect = lower value 0.959 | S. cerevisiae deletion strains, locus YDL017W, strain CDC7, stronger effect = lower value 0.956 | S. cerevisiae deletion strains, locus YDL028C, strain MPS1, stronger effect = lower value 0.961 | [3] 0.95 | S. cerevisiae deletion strains, locus YDL108W, strain KIN28, stronger effect = lower value 0.964 | S. cerevisiae deletion strains, locus YDL132W, strain cdc53, stronger effect = lower value 0.958 | S. cerevisiae deletion strains, locus YDL214C, strain PRR2, stronger effect = lower value 0.969 | S. cerevisiae deletion strains, locus YDR052C, strain DBF4, stronger effect = lower value 0.964 | S. cerevisiae deletion strains, locus YDR054C, strain cdc34, stronger effect = lower value 0.957 | S. cerevisiae deletion strains, locus YDR226W, strain ADK1, stronger effect = lower value 0.96 | S. cerevisiae deletion strains, locus YDR477W, strain SNF1, stronger effect = lower value 0.969 | S. cerevisiae deletion strains, locus YER123W, strain YCK3, stronger effect = lower value 0.982 | S. cerevisiae deletion strains, locus YER133W, strain GLC7, stronger effect = lower value 0.953 | S. cerevisiae deletion strains, locus YFL009W, strain cdc4, stronger effect = lower value 0.953 | S. cerevisiae deletion strains, locus YFL029C, strain CAK1, stronger effect = lower value 0.953 | S. cerevisiae deletion strains, locus YFR003C, strain YPI1, stronger effect = lower value 0.961 | S. cerevisiae deletion strains, locus YFR019W, strain FAB1, stronger effect = lower value 0.981 | S. cerevisiae deletion strains, locus YFR028C, strain CDC14, stronger effect = lower value 0.965 | S. cerevisiae deletion strains, locus YGR040W, strain KSS1, stronger effect = lower value 0.967 | S. cerevisiae deletion strains, locus YGR052W, strain FMP48, stronger effect = lower value 0.992 | S. cerevisiae deletion strains, locus YGR092W, strain DBF2, stronger effect = lower value 0.954 | [8] 0.855 | S. cerevisiae deletion strains, locus YHR079C, strain IRE1, stronger effect = lower value 0.918 | S. cerevisiae deletion strains, locus YHR082C, strain KSP1, stronger effect = lower value 1.07 | S. cerevisiae deletion strains, locus YHR205W, strain SCH9, stronger effect = lower value 1 | S. cerevisiae deletion strains, locus YIL147C, strain SLN1, stronger effect = lower value 0.961 | S. cerevisiae deletion strains, locus YJL095W, strain BCK1, stronger effect = lower value 0.999 | S. cerevisiae deletion strains, locus YJL128C, strain PBS2, stronger effect = lower value 0.918 | S. cerevisiae deletion strains, locus YJL157C, strain FAR1, stronger effect = lower value 0.984 | S. cerevisiae deletion strains, locus YJR016C, strain ILV3, stronger effect = lower value 0.969 | S. cerevisiae deletion strains, locus YJR066W, strain TOR1 (second series), stronger effect = lower value 0.989 | S. cerevisiae deletion strains, locus YJR066W, strain TOR1, stronger effect = lower value 1.04 | S. cerevisiae deletion strains, locus YKL048C, strain ELM1, stronger effect = lower value 0.939 | S. cerevisiae deletion strains, locus YKL067W, strain YNK1, stronger effect = lower value 0.967 | S. cerevisiae deletion strains, locus YKL101W, strain HSL1, stronger effect = lower value 0.976 | S. cerevisiae deletion strains, locus YKL193C, strain SDS22, stronger effect = lower value 0.961 | S. cerevisiae deletion strains, locus YKL203C, strain TOR2, stronger effect = lower value 0.989 | S. cerevisiae deletion strains, locus YLR133W, strain CKI1, stronger effect = lower value 0.986 | S. cerevisiae deletion strains, locus YLR403W, strain SFP1, stronger effect = lower value 0.985 | S. cerevisiae deletion strains, locus YML070W, strain DAK1, stronger effect = lower value 0.953 | S. cerevisiae deletion strains, locus YMR001C, strain CDC5, stronger effect = lower value 0.959 | S. cerevisiae deletion strains, locus YMR205C, strain PFK2 (second series), stronger effect = lower value 0.981 | S. cerevisiae deletion strains, locus YMR277W, strain FCP1, stronger effect = lower value 0.963 | S. cerevisiae deletion strains, locus YNL006W, strain LST8, stronger effect = lower value 0.954 | S. cerevisiae deletion strains, locus YNL020C, strain ARK1, stronger effect = lower value 0.99 | S. cerevisiae deletion strains, locus YNL161W, strain CBK1, stronger effect = lower value 0.959 | S. cerevisiae deletion strains, locus YNL183C, strain NPR1, stronger effect = lower value 1 | S. cerevisiae deletion strains, locus YNL207W, strain RIO2, stronger effect = lower value 0.958 | S. cerevisiae deletion strains, locus YNL222W, strain SSU72, stronger effect = lower value 0.966 | S. cerevisiae deletion strains, locus YNL307C, strain MCK1 (second series), stronger effect = lower value 0.975 | S. cerevisiae deletion strains, locus YOL078W, strain AVO1, stronger effect = lower value 0.967 | S. cerevisiae deletion strains, locus YOL136C, strain PFK27, stronger effect = lower value 0.98 | S. cerevisiae deletion strains, locus YOR061W, strain CKA2, stronger effect = lower value 0.975 | S. cerevisiae deletion strains, locus YOR119C, strain RIO1, stronger effect = lower value 1.02 | S. cerevisiae deletion strains, locus YOR231W, strain MKK1, stronger effect = lower value 0.949 | S. cerevisiae deletion strains, locus YOR329C, strain SCD5, stronger effect = lower value 0.961 | S. cerevisiae deletion strains, locus YPL031C, strain PHO85, stronger effect = lower value 0.961 | S. cerevisiae deletion strains, locus YPL153C, strain RAD53, stronger effect = lower value 0.953 | S. cerevisiae deletion strains, locus YPL204W, strain HRR25, stronger effect = lower value 0.96 | S. cerevisiae deletion strains, locus YPL209C, strain IPL1, stronger effect = lower value 0.959 | S. cerevisiae deletion strains, locus YPR025C, strain CCL1, stronger effect = lower value 0.96 | S. cerevisiae deletion strains, locus YPR106W, strain ISR1, stronger effect = lower value 0.969 | S. cerevisiae deletion strains, locus YPR111W, strain DBF20, stronger effect = lower value 0.946 | S. cerevisiae deletion strains, strain NNK1, stronger effect = lower value 0.96 | S. cerevisiae deletion strains, strain TSCII, stronger effect = lower value 0.955

— PubChem BioAssay AID1159580 (chemical genetic matrix, 2015)
